Experiment [1] can be described thus: p53 stabilisation in HPV-positive human cells, imaging, p53-positive nuclei imaging, 24 h, 48 h (AID 1508601). Particulars: 24/48 h.
Experiment [2] addresses Cellular tumor antigen p53 (Homo sapiens) (UniProt P04637). The experiment is described as above. Particulars: 24/48 h, stronger effect = higher value.
Setting [3] is: measured here: cell number at 24 h, Library stock concentration: 80 uM.
[4] abbreviates: measured here: cell number at 24 h, Library stock concentration: 400 uM.
The mark [5] stands for this setting: measured here: cell number at 24 h, Library stock concentration: 2 mM.
[6] abbreviates: measured here: cell number at 24 h, Library stock concentration: 3.33 mM.
The mark [7] stands for this setting: measured here: cell number at 24 h, Library stock concentration: 10 mM.
The mark [8] stands for this setting: measured here: cell number at 48 h, Library stock concentration: 80 uM.
Where [9] appears, read: measured here: cell number at 48 h, Library stock concentration: 400 uM.
Where [10] appears, read: measured here: cell number at 48 h, Library stock concentration: 2 mM.
Where [11] appears, read: measured here: cell number at 48 h, Library stock concentration: 3.33 mM.
[12] abbreviates: measured here: cell number at 48 h, Library stock concentration: 10 mM.
Setting [13] is: Library stock concentration: 80 uM.
The mark [14] stands for this setting: Library stock concentration: 400 uM.
Setting [15] is: Library stock concentration: 2 mM.
The mark [16] stands for this setting: Library stock concentration: 3.33 mM.
The mark [17] stands for this setting: Library stock concentration: 10 mM.
Where [18] appears, read: measured here: p53 positive nuclei at 24 h, Library stock concentration: 80 uM.
[19] abbreviates: measured here: p53 positive nuclei at 24 h, Library stock concentration: 400 uM.
[20] abbreviates: measured here: p53 positive nuclei at 24 h, Library stock concentration: 2 mM.
[21] abbreviates: measured here: p53 positive nuclei at 24 h, Library stock concentration: 3.33 mM.
The mark [22] stands for this setting: measured here: p53 positive nuclei at 24 h, Library stock concentration: 10 mM.
[23] abbreviates: measured here: cell number at 24 h, concentration not given here.
[24] abbreviates: measured here: cell number at 48 h, concentration not given here.
Where [25] appears, read: measured here: p53 positive nuclei at 24 h, concentration not given here.

Structures are written as SMILES. “And” between values parts separate entries of the source, which are not always exact repeats. Equal values may be shown once. The campaign covered roughly 5,700 compounds. About 85 (1%) were called active. Rule as the data show it: active = p53-positive nuclei above about 36% (passing the limit was not always enough); inactive = the rest. This excerpt belongs to a sample that is enriched for actives.

Chain of Cellular tumor antigen p53 (Homo sapiens) (P04637 whole entry, looked up): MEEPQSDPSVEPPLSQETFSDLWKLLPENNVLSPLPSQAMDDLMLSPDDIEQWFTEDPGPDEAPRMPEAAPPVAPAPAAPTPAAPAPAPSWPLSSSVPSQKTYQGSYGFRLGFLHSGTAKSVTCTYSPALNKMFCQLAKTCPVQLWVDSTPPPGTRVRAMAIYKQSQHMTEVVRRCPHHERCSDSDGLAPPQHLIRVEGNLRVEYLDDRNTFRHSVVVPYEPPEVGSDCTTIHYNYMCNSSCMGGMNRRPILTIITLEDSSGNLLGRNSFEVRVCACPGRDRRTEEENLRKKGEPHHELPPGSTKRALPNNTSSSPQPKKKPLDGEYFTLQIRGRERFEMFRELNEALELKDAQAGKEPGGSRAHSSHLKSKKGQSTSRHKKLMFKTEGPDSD

Regarding `COc1ccc(-c2nc(N3CCOCC3)c3sc(CN(C)c4ncc(C(=O)NO)cn4)cc3n2)cn1`, the nuclei count, normalised came out at 47.5% in experiment [1] (setting [3]); 43.3% in experiment [1] (setting [4]); 39.6% in experiment [1] (setting [5]); 33.2% in experiment [1] (setting [6]); 31.5% in experiment [1] (setting [7]); 22.9% in experiment [1] (setting [8]). Further, the nuclei count, normalised in experiment [1] (setting [9]) was 21.1%; in experiment [1] (setting [10]) it was 24.2%; in experiment [1] (setting [11]), 21.9%; in experiment [1] (setting [12]), 19%. The p53-positive nuclei, normalised is 96.8% (active) in experiment [2] (setting [13]); 94.6% (active) in experiment [2] (setting [14]); 98.6% (active) in experiment [2] (setting [15]); 65.1% (active) in experiment [2] (setting [16]); 81.6% (active) in experiment [2] (setting [17]); 77.1% in experiment [2] (setting [18]). For the same compound, the p53-positive nuclei, normalised in experiment [2] (setting [19]) was determined as 75.3%; in experiment [2] (setting [20]), 81.2%; in experiment [2] (setting [21]) it was 43.2%; in experiment [2] (setting [22]), 59%.
With `CS(=O)(=O)N1CCN(Cc2cc3nc(-c4cccc5[nH]ncc45)nc(N4CCOCC4)c3s2)CC1`, the nuclei count, normalised came to 89.1% in experiment [1] (measured here: cell number at 24 h, Library stock concentration: 46 uM); 105% in experiment [1] (setting [3]); 97% in experiment [1] (measured here: cell number at 24 h, Library stock concentration: 278 uM); 93.5% in experiment [1] (setting [4]); 84.9% in experiment [1] (measured here: cell number at 24 h, Library stock concentration: 1.67 mM); 94% in experiment [1] (setting [5]). For the same compound, the nuclei count, normalised was 97.5% in experiment [1] (setting [6]); 66.1% and 64.1% in experiment [1] (setting [7]); 97% in experiment [1] (measured here: cell number at 48 h, Library stock concentration: 46 uM); 109% in experiment [1] (setting [8]); 100% in experiment [1] (measured here: cell number at 48 h, Library stock concentration: 278 uM); 93.5% in experiment [1] (setting [9]). Also, the nuclei count, normalised in experiment [1] (measured here: cell number at 48 h, Library stock concentration: 1.67 mM) was 87.3%; in experiment [1] (setting [10]), 89.3%; in experiment [1] (setting [11]), 101%; in experiment [1] (setting [12]), 56.3% and 65.9%. In addition, the p53-positive nuclei, normalised in experiment [2] (Library stock concentration: 46 uM) was -0.00738% (inactive); in experiment [2] (setting [13]), -0.168% (inactive); in experiment [2] (Library stock concentration: 278 uM), -0.0603% (inactive); in experiment [2] (setting [14]), -0.297% (inactive); in experiment [2] (Library stock concentration: 1.67 mM) it was -0.0683% (inactive); in experiment [2] (setting [15]), -0.297% (inactive). Further, the p53-positive nuclei, normalised is -0.619% (inactive) in experiment [2] (setting [16]); -0.184% (inactive) and -0.277% (inactive) in experiment [2] (setting [17]); -0.0723% in experiment [2] (measured here: p53 positive nuclei at 24 h, Library stock concentration: 46 uM); 0.26% in experiment [2] (setting [18]); -0.0265% in experiment [2] (measured here: p53 positive nuclei at 24 h, Library stock concentration: 278 uM); -0.0433% in experiment [2] (setting [19]). Also, the p53-positive nuclei, normalised in experiment [2] (measured here: p53 positive nuclei at 24 h, Library stock concentration: 1.67 mM) is -0.14%; in experiment [2] (setting [20]), -0.0447%; in experiment [2] (setting [21]), -0.329%; in experiment [2] (setting [22]), -0.00819% and -0.118%.
Regarding `CCCCC[C@H](O)/C=C/[C@H]1[C@H](O)CC(=O)[C@@H]1C/C=C\CCCC(=O)Oc1ccc(NC(C)=O)cc1`, the values for the nuclei count, normalised in experiment [1] (setting [23]) and in experiment [1] (setting [24]) were 106% and 115%, respectively. The p53-positive nuclei, normalised in experiment [2] (concentration not given here) was -0.0787% (inactive); in experiment [2] (setting [25]), -0.118%.
Consider `CCCCCCCCCC(=O)CC(=O)N[C@H]1CCOC1=O`, for which the nuclei count, normalised in experiment [1] (setting [23]) was 107%; in experiment [1] (setting [24]), 108%. The p53-positive nuclei, normalised in experiment [2] (concentration not given here) was 0.0451% (inactive); in experiment [2] (setting [25]), -0.0502%.
For `CC1CCNC(=O)c2cc3ccc(C(=O)Nc4nc5ccccc5n4CCCN(C)C)cc3n21` (stereo not given), the nuclei count, normalised in experiment [1] (setting [3]) was 112%; in experiment [1] (setting [4]), 107%; in experiment [1] (setting [5]), 107%; in experiment [1] (setting [7]), 106%; in experiment [1] (setting [8]), 115%; in experiment [1] (setting [9]), 113%. Also, the nuclei count, normalised in experiment [1] (setting [10]) came out at 111%; in experiment [1] (setting [12]) it was 119%. Besides, the p53-positive nuclei, normalised in experiment [2] (setting [13]) is -0.131% (inactive); in experiment [2] (setting [14]) it was -0.0944% (inactive); in experiment [2] (setting [15]) it was 0.0714% (inactive); in experiment [2] (setting [17]), -0.134% (inactive); in experiment [2] (setting [18]), -0.0686%; in experiment [2] (setting [19]) it was 0.0741%. The p53-positive nuclei, normalised in experiment [2] (setting [20]) was -0.156%; in experiment [2] (setting [22]), -0.111%.
Regarding `Cn1ncc(NC(=O)CCc2cn3ccccc3n2)n1`, the nuclei count, normalised in experiment [1] (setting [23]) was found to be 84.4%; in experiment [1] (setting [24]) it was 90.1%. Also, the p53-positive nuclei, normalised in experiment [2] (concentration not given here) is -0.189% (inactive); in experiment [2] (setting [25]) it was -0.142%.
